Reference: PubChem BioAssay AID1159580 (chemical genetic matrix, 2015)
About 2,000 (36%) of roughly 5,500 compounds were called active. Not shown: some 18% with an inconclusive outcome. Cut-off read from the data, not from the text of the source: active = normalized growth mostly below about 0.91 (no sharp cut-off); inconclusive = no clear call, values can overlap the other calls; inactive = mostly above about 0.92. The list shows a part of the results.

Assay: chemical genetic growth profiling, strain panel (AID 1159580);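 note: tested at 20 µM; growth read once vehicle control cultures reached saturation at 30 °C; 1 = growth at the plate median or of vehicle wells; lower values mean less growth of the strain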
Conditions: growth OD

Measured: normalized growth

NCc1ccc(S(N)(=O)=O)cc1
inactive: S. cerevisiae deletion strains, locus YKL009W, strain mrt4, hits give low values 0.974 | S. cerevisiae deletion strains, locus YKL068W, hits give low values 0.987 | S. cerevisiae deletion strains, locus YKL085W, strain MDH1 (second series), hits give low values 0.982 | S. cerevisiae deletion strains, locus YKL085W, strain MDH1, hits give low values 0.982 | S. cerevisiae deletion strains, locus YKL160W, strain elf1, hits give low values 1.06 | S. cerevisiae deletion strains, locus YKL190W, strain CNB1, hits give low values 1.01 | S. cerevisiae deletion strains, locus YKR001C, strain vps1, hits give low values 1.02 | S. cerevisiae deletion strains, locus YKR026C, strain gcn3, hits give low values 1.01 | S. cerevisiae deletion strains, locus YKR091W, strain srl3, hits give low values 1 | S. cerevisiae deletion strains, locus YLL001W, strain dnm1, hits give low values 1.05 | S. cerevisiae deletion strains, locus YLL026W, hits give low values 1 | S. cerevisiae deletion strains, locus YLL041C, strain sdh2, hits give low values 0.996 | S. cerevisiae deletion strains, locus YLR027C, strain aat2, hits give low values 1.01 | S. cerevisiae deletion strains, locus YLR039C, strain RIC1, hits give low values 0.986 | S. cerevisiae deletion strains, locus YLR058C, strain SHM2, hits give low values 0.984 | S. cerevisiae deletion strains, locus YLR102C, strain apc9, hits give low values 0.988 | S. cerevisiae deletion strains, locus YLR113W, strain HOG1, hits give low values 1.01 | S. cerevisiae deletion strains, locus YLR221C, strain rsa3, hits give low values 1.05 | S. cerevisiae deletion strains, locus YLR258W, strain gsy2, hits give low values 1.01 | S. cerevisiae deletion strains, locus YLR262C, strain YPT6 (second series), hits give low values 1.04 | S. cerevisiae deletion strains, locus YLR262C, strain YPT6, hits give low values 1.02 | S. cerevisiae deletion strains, locus YLR268W, strain sec22, hits give low values 0.988 | S. cerevisiae deletion strains, locus YLR320W, strain mms22, hits give low values 1.06 | S. cerevisiae deletion strains, locus YLR330W, strain CHS5, hits give low values 0.989 | S. cerevisiae deletion strains, locus YLR342W, strain FKS1 (second series), hits give low values 1 | S. cerevisiae deletion strains, locus YLR342W, strain FKS1, hits give low values 1.01 | S. cerevisiae deletion strains, locus YLR357W, strain rsc2, hits give low values 1.01 | S. cerevisiae deletion strains, locus YLR370C, strain arc18, hits give low values 1.01 | S. cerevisiae deletion strains, locus YLR371W, strain rom2, hits give low values 0.985 | S. cerevisiae deletion strains, locus YLR384C, strain iki3, hits give low values 1.01 | S. cerevisiae deletion strains, locus YLR418C, strain cdc73, hits give low values 0.954 | S. cerevisiae deletion strains, locus YML016C, strain PPZ1, hits give low values 0.995 | S. cerevisiae deletion strains, locus YML032C, strain rad52, hits give low values 0.99 | S. cerevisiae deletion strains, locus YML120C, strain ndi1, hits give low values 1.04 | S. cerevisiae deletion strains, locus YML124C, strain tub3, hits give low values 0.99 | S. cerevisiae deletion strains, locus YMR058W, strain fet3, hits give low values 1.02 | S. cerevisiae deletion strains, locus YMR078C, strain ctf18, hits give low values 0.978 | S. cerevisiae deletion strains, locus YMR125W, strain sto1, hits give low values 1.04 | S. cerevisiae deletion strains, locus YMR129W, hits give low values 1 | S. cerevisiae deletion strains, locus YMR205C, strain PFK2, hits give low values 1.05 | S. cerevisiae deletion strains, locus YMR223W, strain ubp8, hits give low values 0.962 | S. cerevisiae deletion strains, locus YMR231W, strain pep5, hits give low values 0.993 | S. cerevisiae deletion strains, locus YMR263W, strain SAP30, hits give low values 0.999 | S. cerevisiae deletion strains, locus YMR307W, strain GAS1, hits give low values 1.01 | S. cerevisiae deletion strains, locus YNL067W, strain RPL9B, hits give low values 1 | S. cerevisiae deletion strains, locus YNL071W, strain lat1, hits give low values 1.01 | S. cerevisiae deletion strains, locus YNL153C, strain GIM3, hits give low values 1.01 | S. cerevisiae deletion strains, locus YNL183C, strain NPR1, hits give low values 0.956 | S. cerevisiae deletion strains, locus YNL209W, strain ssb2, hits give low values 1 | S. cerevisiae deletion strains, locus YNL233W, strain BNI4, hits give low values 0.99 | S. cerevisiae deletion strains, locus YNL248C, strain rpa49, hits give low values 1.04 | S. cerevisiae deletion strains, locus YNL250W, strain rad50, hits give low values 0.967 | S. cerevisiae deletion strains, locus YNL271C, strain bni1, hits give low values 0.985 | S. cerevisiae deletion strains, locus YNL298W, strain CLA4, hits give low values 0.991 | S. cerevisiae deletion strains, locus YNL307C, strain MCK1, hits give low values 0.992 | S. cerevisiae deletion strains, locus YNL322C, strain KRE1 (second series), hits give low values 1.02 | S. cerevisiae deletion strains, locus YNL322C, strain KRE1, hits give low values 0.999 | S. cerevisiae deletion strains, locus YNR049C, strain mso1, hits give low values 0.999 | S. cerevisiae deletion strains, locus YNR052C, strain pop2, hits give low values 0.987 | S. cerevisiae deletion strains, locus YOL006C, strain TOP1, hits give low values 0.97 | S. cerevisiae deletion strains, locus YOL012C, strain htz1 1.28 | S. cerevisiae deletion strains, locus YOL147C, strain pex11, hits give low values 0.985 | S. cerevisiae deletion strains, locus YOR001W, strain rrp6, hits give low values 0.972 | S. cerevisiae deletion strains, locus YOR061W, strain CKA2, hits give low values 0.993 | S. cerevisiae deletion strains, locus YOR069W, strain VPS5, hits give low values 0.99 | S. cerevisiae deletion strains, locus YOR070C, strain gyp1, hits give low values 1.01 | S. cerevisiae deletion strains, locus YOR080W, strain dia2, hits give low values 0.996 | S. cerevisiae deletion strains, locus YOR083W, strain WHI5, hits give low values 1.06 | S. cerevisiae deletion strains, locus YOR106W, strain vam3, hits give low values 1.06 | S. cerevisiae deletion strains, locus YOR136W, strain idh2, hits give low values 0.992 | S. cerevisiae deletion strains, locus YOR144C, strain elg1, hits give low values 0.987 | S. cerevisiae deletion strains, locus YOR184W, strain ser1, hits give low values 1 | S. cerevisiae deletion strains, locus YOR231W, strain MKK1, hits give low values 1.01 | S. cerevisiae deletion strains, locus YOR265W, strain rbl2, hits give low values 1.02 | S. cerevisiae deletion strains, locus YOR270C, strain vph1, hits give low values 1.06 | S. cerevisiae deletion strains, locus YOR290C, strain snf2, hits give low values 1.02 | S. cerevisiae deletion strains, locus YOR316C, strain cot1, hits give low values 0.993 | S. cerevisiae deletion strains, locus YPL051W, strain arl3, hits give low values 1.03 | S. cerevisiae deletion strains, locus YPL055C, strain LGE1, hits give low values 1.01 | S. cerevisiae deletion strains, locus YPL078C, strain atp4, hits give low values 1.06 | S. cerevisiae deletion strains, locus YPL106C, strain sse1, hits give low values 1.03 | S. cerevisiae deletion strains, locus YPL240C, strain hsp82, hits give low values 1.01 | S. cerevisiae deletion strains, locus YPL241C, strain CIN2, hits give low values 0.998 | S. cerevisiae deletion strains, locus YPL256C, strain CLN2, hits give low values 1.01 | S. cerevisiae deletion strains, locus YPR119W, strain clb2, hits give low values 0.993 | S. cerevisiae deletion strains, locus YPR141C, strain kar3, hits give low values 0.976 | S. cerevisiae deletion strains, locus YPR163C, strain tif3, hits give low values 0.995 | S. cerevisiae deletion strains, locus YPR167C, strain met16, hits give low values 0.99 | S. cerevisiae deletion strains, strain wtn01, hits give low values 0.987 | S. cerevisiae strains, strain wild type, hits give low values 1.01
